CYP2C9 inhib = human CYP2C9 inhibition. CYP2C9 Supersomes, luciferin-H conversion, luminescence. inhibition, % at 5 µM. 96,000 tested, 20% active. AID 777;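 active = blocking of liver enzyme CYP2C9 beyond about 50% at 5 µM, limit read from the data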
Target sequence (P11712 whole entry, looked up): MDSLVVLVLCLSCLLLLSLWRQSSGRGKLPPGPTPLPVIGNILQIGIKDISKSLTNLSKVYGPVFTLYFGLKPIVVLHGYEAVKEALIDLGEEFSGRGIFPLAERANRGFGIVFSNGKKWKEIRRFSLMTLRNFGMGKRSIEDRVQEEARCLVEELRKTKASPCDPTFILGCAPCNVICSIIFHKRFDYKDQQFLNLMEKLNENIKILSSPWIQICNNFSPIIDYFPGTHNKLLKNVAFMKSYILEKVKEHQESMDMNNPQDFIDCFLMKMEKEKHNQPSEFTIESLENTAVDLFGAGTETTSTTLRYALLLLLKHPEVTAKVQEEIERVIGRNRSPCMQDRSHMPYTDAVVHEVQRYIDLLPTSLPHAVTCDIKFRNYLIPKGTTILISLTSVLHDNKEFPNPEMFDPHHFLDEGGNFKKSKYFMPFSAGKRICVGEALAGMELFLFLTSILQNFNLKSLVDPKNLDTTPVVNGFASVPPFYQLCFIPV
CYP2C19 act = activators of human cytochrome P450 2C19; P33261; recombinant CYP2C19, luciferin-H EGE luminescence; hits give high values; 0 = fully inhibited enzyme, 1 = untreated enzyme; activation factor at 5 µM; 96,000 tested, under 10 active;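 active = activation factor of at least 2 at 5 µM in the primary screen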;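 also: 0 = wells with 2.5 mM tranylcypromine and 1 = vehicle-only wells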
Mac1 fbg enh = enhancers of human CD11b/CD18 binding to fibrinogen; P05107+P11215; K562 CD11b/CD18 adhesion to fibrinogen, ATPlite luminescence; activation, % at 10 µM; 93,000 tested, 0.07% active; AID 1499;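 active = 10 µM primary screen giving 50% or more activity, confirmed by 40% or more on retest at that dose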
Mac1 fbg inh = inhibitors of human CD11b/CD18 binding to fibrinogen; P05107+P11215; K562 CD11b/CD18 adhesion to fibrinogen, ATPlite luminescence; Mn2+ added to activate the integrin; AID 1497; inhibition, % at 10 µM; 93,000 tested, 0.54% active;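 active = primary inhibition of 50% or more at 10 µM, then 40% or more on retest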
CYP2C19 inhib = human CYP2C19 inhibition; P33261; CYP2C19 Supersomes, luciferin-H EGE luminescence, 30 min; inhibition, % at 5 µM; 96,000 tested, 21% active;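 active = CYP2C19 inhibition above a set limit at 5 µM in the primary screen, cut at about 50% in these data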;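 also: plate controls were negative control wells for no effect and 2.5 mM tranylcypromine positive control for full effect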
CYP2C9 act = CYP2C9 (human) activation. recombinant CYP2C9, luciferin-H conversion, luminescence; hits give high values; factor 1 = untreated enzyme, 0 = blocked. activation factor at 5 µM. 96,000 tested, 1.4% active. AID 1024;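 active = activation factor of 2 or more for CYP2C9 at a 5 µM dose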;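 also: 0 = sulfaphenazole-blocked wells and 1 = vehicle-only wells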
Active calls of the source: *. An excerpt weighted towards active compounds, which were near 28% of everything screened.

CCCN(CC(=O)c1cc(C)n(C)c1C)S(=O)(=O)c1cccc(C(F)(F)F)c1 was read as CYP2C9 inhib 24, CYP2C19 act 0.2, Mac1 fbg enh -3, Mac1 fbg inh -13, CYP2C19 inhib 76* and CYP2C9 act 0.8.
c1ccc2[nH]c(SCc3ccc(-c4nnco4)cc3)nc2c1 was read as CYP2C9 inhib 95*, CYP2C19 act 0, Mac1 fbg enh -3, Mac1 fbg inh -6, CYP2C19 inhib 99* and CYP2C9 act 0.1.
`CCS(=O)(=O)c1ccc2c(c1)N(S(C)(=O)=O)CC(C(=O)NCCOC)O2` (stereo not drawn) gave CYP2C9 inhib 4, CYP2C19 act 0.8, CYP2C19 inhib 16 and CYP2C9 act 1.
For Cc1c(Cl)cccc1-c1ccc(/C=N/n2cnnc2)o1 the results were CYP2C9 inhib 71*, CYP2C19 act 0.1, Mac1 fbg enh 0, Mac1 fbg inh -6, CYP2C19 inhib 88* and CYP2C9 act 0.3.
O=C(c1ccc(CS(=O)(=O)c2ccc(Br)cc2)o1)N1CCN(C2CCCCC2)CC1 was read as CYP2C9 inhib 78*, CYP2C19 act 1, Mac1 fbg enh 4, Mac1 fbg inh -4, CYP2C19 inhib -4 and CYP2C9 act 0.2.
Cc1ccc2[nH]cc(CCNC(=O)c3cccnc3)c2c1 was read as CYP2C9 inhib 64*, CYP2C19 act 0.1, Mac1 fbg enh -3, Mac1 fbg inh 13, CYP2C19 inhib 88* and CYP2C9 act 0.4.
For Cc1cc(C)c(C)c(OCC(=O)NCc2nc(-c3ccccc3)no2)c1 the results were CYP2C9 inhib -12, CYP2C19 act 1, Mac1 fbg enh 1, Mac1 fbg inh -20, CYP2C19 inhib -4 and CYP2C9 act 1.1.
`COc1ccc(-c2cc(OC)c3c(C)oc(C)c3c(=O)c2)cc1OC` gave CYP2C9 inhib 99*, CYP2C19 act 0.2, Mac1 fbg enh 0, Mac1 fbg inh 31, CYP2C19 inhib 85* and CYP2C9 act 0.
`CC(=O)Nc1cccc(Oc2ncnc3scc(-c4ccc(C)cc4)c23)c1` gave Mac1 fbg enh -1 and Mac1 fbg inh 49.
`CCC1Oc2ccc(C)cc2N(CC(=O)NCCN2CCCCCC2)C1=O` (stereo not drawn) gave CYP2C9 inhib 9, CYP2C19 act 0.9, Mac1 fbg enh -6, Mac1 fbg inh 2, CYP2C19 inhib 6 and CYP2C9 act 0.9.
O=c1[nH]c(N2CCOCC2)nc2c1CCCC2 was read as CYP2C9 inhib -11, CYP2C19 act 1, Mac1 fbg enh -3, Mac1 fbg inh -13, CYP2C19 inhib -1 and CYP2C9 act 1.1.
Screening CNC(=O)Nc1ccccc1C(=O)NCc1ccccc1 returned CYP2C9 inhib 14, CYP2C19 act 0.6, Mac1 fbg enh -2, Mac1 fbg inh 1, CYP2C19 inhib 37 and CYP2C9 act 0.9.
For CC1=CC(C)(C)N2C(=O)C3(C(C#N)=C(N)OC4=C3C(=O)CC(C)(C)C4)c3cccc1c32 (stereo not drawn) the results were CYP2C9 inhib 6, CYP2C19 act 0.9, Mac1 fbg enh -2, Mac1 fbg inh 0, CYP2C19 inhib 5 and CYP2C9 act 0.9.
`CCOc1ccc(NC(=O)c2cccc3c2C(=O)N(Cc2cccnc2)C3)cc1` gave CYP2C9 inhib 77*, CYP2C19 act 0.8, Mac1 fbg enh 0, Mac1 fbg inh -8, CYP2C19 inhib 20 and CYP2C9 act 0.2.
Cc1nn(Cc2cccc(C(=O)Nc3ccn(Cc4c(F)c(F)cc(F)c4F)n3)c2)c(C)c1[N+](=O)[O-] was read as CYP2C9 inhib 93*, CYP2C19 act 0.1, Mac1 fbg enh -3, Mac1 fbg inh 12, CYP2C19 inhib 86* and CYP2C9 act 0.1.
NC(=O)C1CCN(C(=O)c2cc3ccccn3n2)CC1 was read as CYP2C9 inhib -13, CYP2C19 act 1.1, Mac1 fbg enh -3, Mac1 fbg inh 2, CYP2C19 inhib -14 and CYP2C9 act 1.1.
For CCOc1ccc(NC(=O)c2nn(C)cc2Br)cc1 the results were CYP2C9 inhib -112, CYP2C19 act 0.9, Mac1 fbg enh 97, Mac1 fbg inh 3, CYP2C19 inhib 13 and CYP2C9 act 2.1*.
For CC(=O)N1CCc2cc(S(=O)(=O)Nc3cccc(C(F)(F)F)c3)ccc21 the results were CYP2C9 inhib 71*, CYP2C19 act 0, Mac1 fbg enh -6, Mac1 fbg inh 40, CYP2C19 inhib 95* and CYP2C9 act 0.3.
Screening O=C(Nc1ccc2c(c1)OCO2)c1ccc(Cl)s1 returned CYP2C9 inhib 62*, CYP2C19 act 0.2, Mac1 fbg enh -1, Mac1 fbg inh -16, CYP2C19 inhib 81* and CYP2C9 act 0.4.
For COc1ccc(-c2nc(CS(=O)CC(=O)NCc3ccc(Cl)cc3)c(C)o2)cc1 (stereo not drawn) the results were CYP2C9 inhib 79*, CYP2C19 act 0.2, Mac1 fbg enh 6, Mac1 fbg inh 3, CYP2C19 inhib 80* and CYP2C9 act 0.2.
Screening CS(=O)(=O)N(CC(=O)O)c1ccc(Oc2ccccc2)cc1 returned CYP2C9 inhib 15, CYP2C19 act 0.9, Mac1 fbg enh -2, Mac1 fbg inh -3, CYP2C19 inhib 8 and CYP2C9 act 0.9.
`Clc1ccccc1-c1nnc2sc(CCc3ccccc3)nn12` gave CYP2C9 inhib 53*, CYP2C19 act 0.1, Mac1 fbg enh -2, Mac1 fbg inh 1, CYP2C19 inhib 88* and CYP2C9 act 0.5.
`Cc1cccc(N2CCN(C(=O)C(C)C)CC2)c1C` gave CYP2C9 inhib 17, CYP2C19 act 0.8, Mac1 fbg enh 0, Mac1 fbg inh -4, CYP2C19 inhib 18 and CYP2C9 act 0.8.
O=C(NCCN1CCOCC1)N1c2ccccc2Sc2ccccc21 was read as CYP2C9 inhib -14, CYP2C19 act 0.9, CYP2C19 inhib 8 and CYP2C9 act 1.1.
`CCC(=O)Nc1sc2c(c1C#N)CCCCC2` gave CYP2C9 inhib 3, CYP2C19 act 0.8, Mac1 fbg enh -6, Mac1 fbg inh 20, CYP2C19 inhib 24 and CYP2C9 act 1.
`COc1ccc(N2CCN(C(=O)c3ccc(NS(=O)(=O)c4cccc(F)c4)cc3)CC2)cc1` gave CYP2C9 inhib 90*, CYP2C19 act 0.8, Mac1 fbg enh 0, Mac1 fbg inh 10, CYP2C19 inhib 24 and CYP2C9 act 0.1.
COc1ccc(CSc2nnnn2C)cc1[N+](=O)[O-] was read as CYP2C9 inhib 0, CYP2C19 act 0.7, Mac1 fbg enh 2, Mac1 fbg inh -4, CYP2C19 inhib 30 and CYP2C9 act 1.
Screening COc1ccc(C2C(C(C)=O)=C(C)Nc3ncnn32)cc1OC (stereo not drawn) returned CYP2C9 inhib 2, CYP2C19 act 1.1, Mac1 fbg enh -2, Mac1 fbg inh -14, CYP2C19 inhib -10 and CYP2C9 act 1.

Screens deposited in PubChem by Sanford-Burnham Center for Chemical Genomics.
